Measured values taken from PubChem BioAssay (NCATS).
Inconclusive results are not listed. Active and inactive are the calls of the source. Calls follow the shape of the dose curve; as a rule, active = well fitted inhibition curve with a large enough effect; inconclusive = small, poorly fitted or top-dose-only effect; inactive = flat fitted curve, though single readings scatter.

Tests used:
Experiment in all cases: qHTS profiling for inhibitors of Plasmodium falciparum proliferation (AID 504749); also: nearly all actives have a fitted effect of over 60% in size
Details in all cases: P. falciparum in erythrocytes, SYBR Green DNA, 72 h; series mostly up to 28.7 µM
CP291 = system: CP291
How it was run: (§1)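 Three-day growth assay of blood-stage parasites in erythrocytes (0.3% parasitemia, 2.5% hematocrit) at 37 C, 5% CO2, quantified by SYBR Green DNA staining after overnight detergent lysis.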

CP297 = system: CP297
How it was run: as §1

CP305 = system: CP305
How it was run: as §1

CP315 = system: CP315
How it was run: as §1

CP325 = system: CP325
How it was run: as §1

CP329 = system: CP329
How it was run: as §1

CP335 = system: CP335
How it was run: as §1

DFO2036 = system: DFO2036
How it was run: as §1

DIV14 = system: DIV14
How it was run: as §1

DIV17 = system: DIV17
How it was run: as §1

DIV30 = system: DIV30
How it was run: as §1

Dd2 = system: Dd2
How it was run: as §1

ECU = system: ECU
How it was run: as §1

FAB9 = system: FAB9
How it was run: as §1

GB4 = system: GB4
How it was run: as §1

HB3 = system: HB3
How it was run: as §1

ICS = system: ICS
How it was run: as §1

JCK = system: JCK
How it was run: as §1

N140 = system: N140
How it was run: as §1

P93_24 = system: P93_24
How it was run: as §1

Measured: Potency

CCC(C)[C@@H](N)C(=O)O (stereo partly specified)
inactive: CP291 | CP297 | CP305 | CP315 | CP325 | CP329 | CP335 | DFO2036 | DIV14 | DIV17 | DIV30 | Dd2 | ECU | FAB9 | GB4 | HB3 | ICS | JCK | N140 | P93_24

CCCCCCOC(=O)c1cccnc1
inactive: CP291 | CP297 | CP305 | CP315 | CP325 | CP329 | CP335 | DFO2036 | DIV14 | DIV17 | DIV30 | Dd2 | ECU | FAB9 | GB4 | HB3 | ICS | JCK | N140 | P93_24

[O-][N+](=Nc1ccccc1)c1ccccc1
inactive: CP291 | CP297 | CP305 | CP315 | CP325 | CP329 | CP335 | DFO2036 | DIV14 | DIV17 | DIV30 | Dd2 | ECU | FAB9 | GB4 | HB3 | ICS | JCK | N140 | P93_24

O=C(O)Cc1nn(Cc2ccc(Br)cc2F)c(=O)c2ccccc12
inactive: CP291 | CP297 | CP305 | CP315 | CP325 | CP329 | CP335 | DFO2036 | DIV14 | DIV17 | DIV30 | Dd2 | ECU | FAB9 | GB4 | HB3 | ICS | JCK | N140 | P93_24

CC(C)Cc1ccc([C@@H](C)C(=O)NS(C)(=O)=O)cc1
inactive: CP291 | CP297 | CP305 | CP315 | CP325 | CP329 | CP335 | DFO2036 | DIV14 | DIV17 | DIV30 | Dd2 | ECU | FAB9 | GB4 | HB3 | ICS | JCK | N140 | P93_24

S=C1SCN(Cc2ccccc2)CN1Cc1ccccc1
inactive: CP291 | CP297 | CP305 | CP315 | CP325 | CP329 | CP335 | DFO2036 | DIV14 | DIV17 | DIV30 | Dd2 | ECU | FAB9 | GB4 | HB3 | ICS | JCK | N140

CC(=O)N=c1sc(S(N)(=O)=O)nn1C
inactive: CP291 | CP297 | CP305 | CP315 | CP325 | CP329 | CP335 | DFO2036 | DIV14 | DIV17 | DIV30 | Dd2 | ECU | FAB9 | GB4 | HB3 | ICS | JCK | N140

O=[n+]1ccn([O-])c2ccccc21
inactive: CP291 | CP297 | CP305 | CP315 | CP325 | CP329 | CP335 | DFO2036 | DIV14 | DIV17 | DIV30 | Dd2 | ECU | FAB9 | GB4 | HB3 | ICS | JCK | N140 | P93_24

OCC(O)CO
inactive: CP291 | CP297 | CP305 | CP315 | CP325 | CP329 | CP335 | DFO2036 | DIV14 | DIV17 | DIV30 | Dd2 | ECU | FAB9 | GB4 | HB3 | ICS | JCK | N140 | P93_24

CCOC(=O)c1cc(-c2ccccc2)nc2ccc(C)cc12
inactive: CP291 | CP297 | CP305 | CP315 | CP325 | CP329 | CP335 | DFO2036 | DIV14 | DIV17 | DIV30 | Dd2 | ECU | FAB9 | GB4 | HB3 | ICS | JCK | N140 | P93_24

CC(C)(CO)[C@@H](O)C(=O)NCCC(=O)NCCSSCCNC(=O)CCNC(=O)[C@H](O)C(C)(C)CO
inactive: CP291 | CP297 | CP305 | CP315 | CP325 | CP329 | CP335 | DFO2036 | DIV14 | DIV17 | DIV30 | Dd2 | ECU | FAB9 | GB4 | HB3 | ICS | JCK | N140 | P93_24

O=P(O)(O)CP(=O)(O)O
inactive: CP291 | CP297 | CP305 | CP315 | CP325 | CP329 | CP335 | DFO2036 | DIV14 | DIV17 | DIV30 | Dd2 | ECU | FAB9 | GB4 | HB3 | ICS | JCK | N140 | P93_24

Cc1cccc(Nc2ncccc2C(=O)O)c1C
inactive: CP291 | CP297 | CP305 | CP315 | CP325 | CP329 | CP335 | DFO2036 | DIV14 | DIV17 | DIV30 | Dd2 | ECU | FAB9 | GB4 | HB3 | ICS | JCK | N140 | P93_24

OCl
inactive: CP291 | CP297 | CP305 | CP315 | CP325 | CP329 | CP335 | DFO2036 | DIV14 | DIV17 | DIV30 | Dd2 | ECU | FAB9 | GB4 | HB3 | ICS | JCK | N140 | P93_24

CCCc1ccc(C(=O)O)cc1
inactive: CP291 | CP297 | CP305 | CP315 | CP325 | CP329 | CP335 | DFO2036 | DIV14 | DIV17 | DIV30 | Dd2 | ECU | FAB9 | GB4 | HB3 | ICS | JCK | N140 | P93_24

CC(C)(COP(=O)(O)OP(=O)(O)OC[C@H]1O[C@@H](n2cnc3c(N)ncnc32)[C@H](O)[C@@H]1OP(=O)(O)O)C(O)C(=O)NCCC(=O)NCCS (stereo partly specified)
inactive: CP291 | CP297 | CP305 | CP315 | CP325 | CP329 | CP335 | DFO2036 | DIV14 | DIV17 | DIV30 | Dd2 | ECU | FAB9 | GB4 | HB3 | ICS | JCK | N140 | P93_24

CC1CC(O)CC(C)(C)C1 (stereo unspecified)
inactive: CP291 | CP297 | CP305 | CP315 | CP325 | CP329 | CP335 | DFO2036 | DIV14 | DIV17 | DIV30 | Dd2 | ECU | FAB9 | GB4 | HB3 | ICS | JCK | N140 | P93_24

C=C(C)C1CC=C(C)CC1 (stereo unspecified)
inactive: CP291 | CP297 | CP305 | CP315 | CP325 | CP329 | CP335 | DFO2036 | DIV14 | DIV17 | DIV30 | Dd2 | ECU | FAB9 | GB4 | HB3 | ICS | JCK | N140 | P93_24

O=S(=O)(O)CCCS(=O)(=O)O
inactive: CP291 | CP297 | CP305 | CP315 | CP325 | CP329 | CP335 | DFO2036 | DIV14 | DIV17 | DIV30 | Dd2 | ECU | FAB9 | GB4 | HB3 | ICS | JCK | N140 | P93_24

C[C@H](O)CN(C)C
inactive: CP291 | CP297 | CP305 | CP315 | CP325 | CP329 | CP335 | DFO2036 | DIV14 | DIV17 | DIV30 | Dd2 | ECU | FAB9 | GB4 | HB3 | ICS | JCK | N140 | P93_24

NC(=O)C1c2ccccc2CCc2ccccc21
inactive: CP291 | CP297 | CP305 | CP315 | CP325 | CP329 | CP335 | DFO2036 | DIV14 | DIV17 | DIV30 | Dd2 | ECU | FAB9 | GB4 | HB3 | ICS | JCK

Nc1ncnc2c1ncn2CCOCP(=O)(O)O
inactive: CP291 | CP297 | CP305 | CP315 | CP325 | CP329 | CP335 | DFO2036 | DIV14 | DIV17 | DIV30 | Dd2 | ECU | FAB9 | GB4 | HB3 | ICS | JCK | N140 | P93_24

CCC(Cc1c(I)cc(I)c(O)c1I)C(=O)O (stereo unspecified)
inactive: CP291 | CP297 | CP305 | CP315 | CP325 | CP329 | CP335 | DFO2036 | DIV14 | DIV17 | DIV30 | Dd2 | ECU | FAB9 | GB4 | HB3 | ICS | JCK | N140 | P93_24

COC(=O)CC[C@H](N)C(=O)O
inactive: CP291 | CP297 | CP305 | CP315 | CP325 | CP329 | CP335 | DFO2036 | DIV14 | DIV17 | DIV30 | Dd2 | ECU | FAB9 | GB4 | HB3 | ICS | JCK | N140 | P93_24

O=C(O)CCC(=O)c1ccc(-c2ccccc2)cc1
inactive: CP291 | CP297 | CP305 | CP315 | CP325 | CP329 | CP335 | DFO2036 | DIV14 | DIV17 | DIV30 | Dd2 | ECU | FAB9 | GB4 | HB3 | ICS | JCK | N140 | P93_24

CCOc1ccc(NC(=S)Nc2ccc(OCC)cc2)cc1
inactive: CP291 | CP297 | CP305 | CP315 | CP325 | CP329 | CP335 | DFO2036 | DIV14 | DIV17 | DIV30 | Dd2 | ECU | FAB9 | GB4 | HB3 | ICS | JCK | N140 | P93_24

CN1C(=O)C[C@@H](C(=O)N[C@@H](Cc2cnc[nH]2)C(=O)N2CCC[C@H]2C(N)=O)NC1=O
inactive: CP291 | CP297 | CP305 | CP315 | CP325 | CP329 | CP335 | DFO2036 | DIV14 | DIV17 | DIV30 | Dd2 | ECU | FAB9 | GB4 | HB3 | ICS | JCK | N140 | P93_24
